Here are results for 33 molecules from PubChem BioAssay (NCATS).

Inconclusive results are not listed. Where a call stands in place of a potency, no number is given. The source made the active and inactive calls. Calls follow the shape of the dose curve; as a rule, active = well fitted inhibition curve with a large enough effect; inconclusive = small, poorly fitted or top-dose-only effect; inactive = flat fitted curve, though single readings scatter.
Potency is read from the fitted curve at half-maximal effect.

The assay is described as follows: Cytometry Cell-Based qHTS for Inhibitors of the mTORC1 Signaling Pathway in MEF cells (AID 2668). To be noted: mTORC1 pathway readout; series mostly up to 38.3 µM. The text has this:
NIH Molecular Libraries Probe Production Centers Network [MLPCN]
NIH Chemical Genomics Center [NCGC]
Assay Submitter (PI): Blenis, John; Hoffman, Greg; Harvard University
NCGC Assay Overview: The mammalian target of rapamycin (mTOR) is an intracellular serine/threonine kinase Aberrant regulation of mTOR signaling plays a causative role in a number of human diseases, including cancer, benign tumors such as lymphangioleiomyomatosis (LAM) and Tuberous Sclerosis Complex (TSC), and metabolic diseases such as diabetes and obesity. This project aims to identify inhibitors of ribosomal protein S6 (rpS6) phosphorylation. The phosphorylation of rpS6 is a key event downstream of mTOR activation. The assay uses a phospho-specific antibody of phospho-rpS6 to detect inhibitors of mTOR activation. Mutations in the Tsc1 and Tsc2 genes are the underlying genetic lesions responsible for TSC, causing constitutive activation of the mTORC1 pathway and leading to profound effects on cell metabolism. Aberrant metabolism in cancer has recently received significant attention as a target to develop therapeutic agents in the treatment of cancer.1 As Tsc2-/- cells have lost the ability to respond to energy and growth factor deprivation, these cells are unable to properly down regulate cellular biosynthetic processes in response to metabolic stress, and are thus extremely sensitive to glucose deprivation-induced death.2 A central goal of this project is to explore the unique cell survival and metabolic properties of cells with Tsc1 or Tsc2 by screening for compounds that selectively target the Tsc2-/- MEFs by screening both Tsc2-/- and WT MEF cell lines. We hope to better understand these aspects of TSC physiology in order to exploit them for therapeutic benefit.
NCGC Acumen Assay Protocol:
For quantitative high throughput analysis of mTORC1 signaling, we developed a cell-based assay for immuno-fluorescence based detection of rpS6 phosphorylation on the Acumen Explorer that will be used a platform for the primary small molecule screen. Mouse embryonic fibroblasts (MEFs) are cultured in 1536-well plates using DMEM + 10% FBS. Twenty-four hrs after plating, test compounds (solubilized in DMSO) are delivered and incubated with the cells for 24 hrs at 37 degree Celsius. Following the incubation, media with compound is aspirated and the cells are fixed in 4% paraformaldehyde (PFA) containing PBS + 0.2% TX-100. Next, PFA is aspirated, cells are washed two times with PBS plus 0.2% TX-100 and the cells are blocked for 1 hr at room temperature (blocking buffer: LiCOR Blocking Buffer plus 0.2% TX-100). This is followed by aspiration and staining with Alexa-488 conjugated-phospho-rpS6 Ser235/236 antibody for 2 hours at room temperature (Cell Signaling Technology # 4803, 1:50 dilution in blocking buffer). Cells are washed two times with PBS plus 0.2% TX-100, and stained with 10 uM propidium iodide (PI) for 20-25 minutes for cell number measurement (1:500 dilution of Hoescht staining is also added for IN Cell imaging). The plates are scanned on the Acumen Explorer laser scanning instrument (TTP Labtech) using the 488nm laser for simultaneous excitation of the Alexa-488 and PI. The fluorescence emission from the Alexa-488 conjugated rpS6 phospho-235/236 antibody staining is selected using a […] band pass filter. Fluorescence emission from the PI stain is selected using a 575-640 nm band pass filter. The normalized phospho-S6 staining is calculated as the ratio of the integrated Alexa 488 intensity divided by the integrated PI intensity for the single concentration rapamycin control (7.5 nM) and DMSO columns. […] Inhibition of the pathway is defined based on the normalized phospho-S6 intensity in rapamycin treated cells. […]
As for `NCC(CC(=O)O)c1ccc(Cl)cc1` (stereo not drawn), the Potency entry was “inactive”.

Regarding `NCC1(CC(=O)O)CCCCC1`, the Potency entry is “inactive”.

As to `COc1ccccc1N1CCNCC1`, the Potency result was “inactive”.

For the molecule `Cc1cccc(C)c1NC(=O)CN1CCCC1=O`, the Potency entry is “inactive”.

On to `Cc1cccc(C)c1NC1=NCCCS1`, for which the Potency entry is “inactive”.

With `CC(CCc1ccccc1)NC(C)C(O)c1ccc(O)cc1` (stereo not drawn), the Potency result is “inactive”.

`O=C1NCN(c2ccccc2)C12CCN(CC1COc3ccccc3O1)CC2` (stereo not drawn): the Potency entry is “inactive”.

Turning to `COc1ccc(C(CN(C)C)C2(O)CCCCC2)cc1` (stereo not drawn), the Potency entry is “inactive”.

For `NN=C(N)N`, the Potency result was “inactive”.

Take `CCC1(C2=NCCN2)Cc2ccccc2O1` (stereo not drawn): the Potency entry was “inactive”.

With `CNCC(O)c1ccc(O)cc1` (stereo not drawn), the Potency result was “inactive”.

Take `Nc1ccncc1`: the Potency entry is “inactive”.

`CC[C@@H](CO)NC(=O)[C@@H]1C=C2c3cccc4c3c(cn4C)C[C@H]2N(C)C1`: the Potency entry was “inactive”.

Turning to `CCCC(C)(COC(N)=O)COC(=O)NC(C)C` (stereo not drawn), the Potency entry was “inactive”.

Regarding `Cc1ncc(CNC(=O)N(CCCl)N=O)c(N)n1`, the Potency result was “inactive”.

Take `CN(C)C(=O)C(CCN1CCC(O)(c2ccc(Cl)cc2)CC1)(c1ccccc1)c1ccccc1`: the Potency is 13.1 µM (active).

As to `N#CC(C#N)=Cc1ccc(O)c(O)c1`, the Potency result is “inactive”.

`Cc1ccc(S(=O)(=O)N[C@@H](CCCCN)C(=O)CCl)cc1`: the Potency result is “inactive”.

Regarding `NCC(O)c1ccc(O)cc1` (stereo not drawn), the Potency entry is “inactive”.

With `CC(O)(CS(=O)(=O)c1ccc(F)cc1)C(=O)Nc1ccc(C#N)c(C(F)(F)F)c1` (stereo not drawn), the Potency entry was “inactive”.

Regarding `CN1C[C@H](CNC(=O)OCc2ccccc2)C[C@@H]2c3cccc4c3c(cn4C)C[C@H]21`, the Potency result was “inactive”.

Take `CC(=O)[C@H]1CC[C@H]2[C@@H]3CC[C@H]4C[C@H](O)CC[C@]4(C)[C@H]3C(=O)C[C@]12C`: the Potency result was “inactive”.

Take `COC[C@H]1OC(=O)c2coc3c2[C@@]1(C)C1=C(C3=O)C2CCC(=O)[C@@]2(C)C[C@H]1OC(C)=O` (stereo partly drawn): the Potency result is “inactive”.

Take `C=C(C)[C@H]1Cc2c(ccc3c2O[C@@H]2COc4cc(OC)c(OC)cc4[C@@H]2C3=O)O1`: the Potency is 0.0585 µM (active).

Take `CC[C@@H](CO)NC(=O)[C@@H]1C=C2c3cccc4[nH]cc(c34)C[C@H]2N(C)C1`: the Potency result was “inactive”.

For the molecule `c1ccc(C2CC2)c(OCC2=NCCN2)c1`, the Potency entry was “inactive”.

Consider `C[C@@H]1O[C@@H](O[C@H]2C[C@@H](O)[C@]3(CO)[C@H]4[C@H](O)C[C@]5(C)[C@@H](C6=CC(=O)OC6)CC[C@]5(O)[C@@H]4CC[C@]3(O)C2)[C@H](O)[C@H](O)[C@H]1O`, for which the Potency entry is “inactive”.

Take `CCCN1CCC[C@@H]2Cc3[nH]ncc3C[C@H]21`: the Potency result was “inactive”.

As to `Fc1ccc(C(OCCN2CCN(CCCc3ccccc3)CC2)c2ccc(F)cc2)cc1`, the Potency is 18.5 µM (active).

With `c1ccc2c(c1)OCC(C1=NCCN1)O2` (stereo not drawn), the Potency was 4.65 µM (active).

Turning to `CC(=O)[C@H]1CC[C@H]2[C@@H]3CC[C@H]4C[C@](C)(O)CC[C@]4(C)[C@H]3CC[C@]12C`, the Potency result was “inactive”.

In the case of `CC(C)=CCOc1c2occc2cc2ccc(=O)oc12`, the Potency result is “inactive”.

For the molecule `CCCN1CCC[C@@H]2Cc3nc(N)ncc3C[C@H]21`, the Potency entry is “inactive”.
